The source of these data is PubChem BioAssay (NCI).

About 83,000 compounds went through this panel and 20% of them were active in at least one assay; those are over-represented in the sample as a whole.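 How to read the values: 0–100, growth inhibition (40 = 60% inhibited); 0, no net growth; -100 to 0, cell death (-40 = 40% of starting cells died; -100 = all dead).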 Unmarked numbers belong to inactive results. Activity calls are given as the source filed them. The calls were made as follows: active = growth percent below 10; inactive = the rest.

Some test systems named below: HCT-15 colon; HT29 colon; SNB-75 CNS; SNB-19 CNS; U251 CNS; PC-3 prostate; SK-MEL-5 melanoma; UACC-62 melanoma; LOX IMVI melanoma; SK-MEL-28 melanoma; SK-MEL-2 melanoma; EKVX NSCLC; SN12C renal; UO-31 renal; TK-10 renal; ACHN renal; CAKI-1 renal; A498 renal; CCRF-CEM leukemia; MOLT-4 leukemia.
Test in all cases: NCI-60 one-dose screen, 48 h (100 = growth as untreated, 0 = no growth, -100 = all killed)
Holding throughout (details): 10 µM unless noted

As to `NNC(=O)c1ccc(-n2nc(-c3ccccc3)c3ccccc32)cc1`, the growth in the assay with HCT-15 colon is 57.6%; in the assay on HT29 colon it was 103%; in the assay with SNB-75 CNS, 53.6%; in the assay with SNB-19 CNS it was 66.1%; in the assay with U251 CNS it was 22.6%; in the assay on PC-3 prostate it was 69.4%. The growth with SK-MEL-5 melanoma is 84.5%; in the assay on UACC-62 melanoma it was 80.7%; in the assay on LOX IMVI melanoma, 68.2%; with SK-MEL-28 melanoma, 83.9%; in the assay on SK-MEL-2 melanoma it was 79.3%; with EKVX NSCLC, 63.4%. Besides, the growth with SN12C renal is 75.1%; with UO-31 renal, 68%; in the assay on TK-10 renal, 110%; with ACHN renal, 85.6%; with CAKI-1 renal, 76.5%; in the assay on A498 renal it was 75%. In addition, the growth in the assay on CCRF-CEM leukemia was 37.2%; in the assay with MOLT-4 leukemia, 74.8%.
Take `CC(=O)Oc1ccc(/C=N/NC(N)=S)nc1`: the growth in the assay on HCT-15 colon was 92%; with HT29 colon, 94.6%; with SNB-75 CNS, 8.77% (active); with SNB-19 CNS, 102%; with U251 CNS it was 51.7%; with PC-3 prostate it was 81%. Also, the growth is 14.6% with SK-MEL-5 melanoma; 59.3% in the assay with UACC-62 melanoma; 47.7% in the assay with LOX IMVI melanoma; 65.7% in the assay with SK-MEL-28 melanoma; 79.2% in the assay on SK-MEL-2 melanoma; 105% with EKVX NSCLC. Further, the growth is 73.6% in the assay with SN12C renal; 52.7% in the assay on UO-31 renal; 108% in the assay on TK-10 renal; 13.2% in the assay with ACHN renal; 49.8% with CAKI-1 renal; 88.6% in the assay with A498 renal. The values for the growth with CCRF-CEM leukemia and with MOLT-4 leukemia were 39.3% and 56%, respectively.
With `COc1ccc(/C=C/c2nc(Nc3ccc(S(=O)(=O)NC(C)=O)cc3)c3ccccc3n2)cc1`, the growth was 55.2% in the assay with HCT-15 colon; 67.2% in the assay on HT29 colon; 97.7% in the assay with SNB-75 CNS; 78.9% in the assay with SNB-19 CNS; 74.8% in the assay on U251 CNS; 79.3% with PC-3 prostate. For the same compound, the growth with SK-MEL-5 melanoma was 77.1%; in the assay on UACC-62 melanoma, 25.6%; with LOX IMVI melanoma it was 38.3%; in the assay on SK-MEL-28 melanoma, 96.1%; in the assay with SK-MEL-2 melanoma, 99%; in the assay with EKVX NSCLC, 81.6%. Also, the growth in the assay on SN12C renal was 86.7%; with UO-31 renal it was 80.6%; in the assay on TK-10 renal, 92%; in the assay on ACHN renal, 68.6%; with CAKI-1 renal it was 59.6%; in the assay on A498 renal, 9.58% (active). In addition, the growth was 81.7% in the assay with CCRF-CEM leukemia and 79.3% in the assay on MOLT-4 leukemia.
Turning to `Clc1ccc(-c2ccc(CNCC3CCNCC3)o2)c(-c2ccccc2)c1`, the growth with HCT-15 colon was -76.3% (active); in the assay with HT29 colon, -78.6% (active); in the assay with SNB-75 CNS, -90.8% (active); with SNB-19 CNS, -68.1% (active); in the assay on U251 CNS, -88.8% (active); in the assay on PC-3 prostate it was -81.8% (active). In addition, the growth in the assay on SK-MEL-5 melanoma is -99.1% (active); with UACC-62 melanoma, -90.8% (active); with LOX IMVI melanoma, -86.7% (active); with SK-MEL-28 melanoma it was -90% (active); in the assay with SK-MEL-2 melanoma, -75.7% (active); in the assay on EKVX NSCLC it was -15% (active). The growth in the assay on SN12C renal was -75.6% (active); in the assay on UO-31 renal, -95.1% (active); in the assay on TK-10 renal, -85.3% (active); in the assay on ACHN renal it was -96.8% (active); with CAKI-1 renal, -85.3% (active); in the assay on A498 renal it was 6.29% (active). Moreover, the growth in the assay on CCRF-CEM leukemia and in the assay on MOLT-4 leukemia was -62.7% (active) each time.
`Cc1cccc(-c2cn3ccnc3c(-c3ccc4ncn(Cc5ccccc5)c4c3)n2)c1`: the growth in the assay with HCT-15 colon was 64.8%; in the assay on HT29 colon, 58%; in the assay on SNB-75 CNS it was 78.3%; in the assay with SNB-19 CNS, 97.4%; with U251 CNS, 80.6%; in the assay with PC-3 prostate, 75.2%. The growth in the assay with SK-MEL-5 melanoma is 89.9%; in the assay with UACC-62 melanoma, 97.5%; in the assay on LOX IMVI melanoma, 85.2%; in the assay with SK-MEL-28 melanoma, 101%; in the assay on SK-MEL-2 melanoma, 93.7%; in the assay with EKVX NSCLC, 77.7%. Moreover, the growth in the assay with SN12C renal is 95.3%; in the assay on UO-31 renal it was 58.3%; in the assay on TK-10 renal it was 110%; in the assay with ACHN renal, 87.6%; in the assay on CAKI-1 renal, 75.2%; in the assay on A498 renal, 77.9%. Further, the results for the growth in the assay with CCRF-CEM leukemia and in the assay on MOLT-4 leukemia were 78.9% and 63.1%, respectively.
Turning to `CCN(CC)CCOc1ccc(NC(=O)C(C(C)C)N2C(=O)/C(=C/c3ccc(Br)cc3)SC2=S)cc1` (stereo not given), the growth in the assay on HCT-15 colon was -40.9% (active); in the assay with HT29 colon, -5.87% (active); in the assay with SNB-75 CNS it was 66%; in the assay with SNB-19 CNS, 57.6%; in the assay on U251 CNS, 71.7%; with PC-3 prostate, 64.5%. Further, the growth with SK-MEL-5 melanoma is 89.2%; in the assay on UACC-62 melanoma it was 95.3%; in the assay with LOX IMVI melanoma, 62.9%; with SK-MEL-28 melanoma, 89%; with SK-MEL-2 melanoma, 101%; with EKVX NSCLC, 90%. The growth in the assay with SN12C renal is 73.3%; with UO-31 renal, 74.5%; with TK-10 renal, 95.6%; with ACHN renal, 62.1%; in the assay on CAKI-1 renal, 81%; in the assay with A498 renal, 99.5%. Besides, the growth is -16.7% (active) in the assay with CCRF-CEM leukemia and 3.96% (active) in the assay with MOLT-4 leukemia.
On to `O=C1/C=C/[C@@H](O)[C@@H]2C[C@@H](O)C[C@H]2/C=C/CCC[C@H](CCc2cccc3ccccc23)O1`, for which the growth with HCT-15 colon was 7.46% (active); in the assay on HT29 colon, 3.87% (active); in the assay on SNB-75 CNS it was 33%; in the assay with SNB-19 CNS, 30.1%; in the assay with U251 CNS, 23.8%; in the assay on PC-3 prostate, 20.6%. Besides, the growth in the assay with SK-MEL-5 melanoma is -95.9% (active); in the assay on UACC-62 melanoma, 11.9%; with LOX IMVI melanoma it was -55.9% (active); in the assay with SK-MEL-28 melanoma, 2.17% (active); with SK-MEL-2 melanoma, -9.52% (active); in the assay with EKVX NSCLC, 13.3%. Also, the growth with SN12C renal is 5.88% (active); with UO-31 renal it was 4.61% (active); in the assay with TK-10 renal, -0.338% (active); with ACHN renal, 6.35% (active); in the assay on CAKI-1 renal, -17.9% (active); in the assay on A498 renal, -35.6% (active). Moreover, the values for the growth in the assay with CCRF-CEM leukemia and in the assay with MOLT-4 leukemia were 7.69% (active) and -36.2% (active), respectively.
